# Screening data: PubChem, National Center for Advancing Translational Sciences (NCATS)
# Rows were chosen to be rich in hits. Some 8.1% of all compounds tested hit in one or more screens of this group.
# Sfp PPTase inh – Sfp phosphopantetheinyl transferase inhibition; Q9F4F7; Biochemical Sfp PPTase activity, qHTS; Potency, µM, for inactives: largest response in the series, negative = inhibition, hits mostly inhibitors; hit rate 3.5% among 310,000; AID 1490;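 also: the enzyme is Sfp with the accession as filed and its product quenches rhodamine fluorescence; 0% = enzyme reaction without inhibitor and -100% = no enzyme wells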
#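 Fluorescence-quenching assay: 15 nM Sfp-PPTase preincubated 15 min at room temperature with compound, then 5 uM rhodamine-CoA and 12.5 uM BHQ-2-labelled YbbR peptide added. Fluorescence (ex 525/em 598 nm) read at start and after 30 min; difference gives rate.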
# RORg inh – inhibitors of mouse ROR gamma transcriptional activity | Drosophila S2 Gal4-RORgamma UAS-luciferase reporter, 20 h | Potency, µM (highest dose often 53.6 µM), inactives show at the highest dose activity change, negative = inhibition, hits mostly inhibitors | hit rate 5.4% among 310,000 | AID 2551; also: % is scaled to controls: 0 for no effect and ±100 for the full control effect; nearly all actives have a fitted effect of over 60% in size
# Target sequence (P51450 whole entry, looked up, the tested form may be a part): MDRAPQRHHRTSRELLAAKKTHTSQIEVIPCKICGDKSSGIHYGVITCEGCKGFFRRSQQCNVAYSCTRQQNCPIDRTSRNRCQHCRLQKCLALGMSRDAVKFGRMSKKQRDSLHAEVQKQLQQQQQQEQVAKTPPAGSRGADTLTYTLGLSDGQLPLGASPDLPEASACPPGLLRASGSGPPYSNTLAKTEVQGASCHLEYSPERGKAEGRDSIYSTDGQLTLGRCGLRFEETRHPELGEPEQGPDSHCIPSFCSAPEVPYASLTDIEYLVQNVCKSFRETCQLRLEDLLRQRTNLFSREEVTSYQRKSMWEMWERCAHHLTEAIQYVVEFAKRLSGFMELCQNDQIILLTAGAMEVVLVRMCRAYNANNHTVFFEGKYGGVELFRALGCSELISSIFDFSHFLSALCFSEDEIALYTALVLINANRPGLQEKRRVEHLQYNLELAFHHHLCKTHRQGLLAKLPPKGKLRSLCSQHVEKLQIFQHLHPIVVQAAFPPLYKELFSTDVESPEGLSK
#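 A Gal4/UAS one-hybrid system in insect cells: metallothionein-promoter Gal4–ROR gamma fusion plus Photinus luciferase reporter. Copper sulfate 700 uM final, 20 hr ambient incubation, luminescent detection after 10 min with reagent.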
# Epigenetic reg – regulators of epigenetic silencing causing reporter derepression in mouse cells; murine LDR cells, GFP reporter derepression, 30 h; Potency, µM (titrated, usually from 53.9 µM), for the others: at the top dose GFP activation, hits mostly activators; hit rate 0.2% among 280,000; AID 1865; also: % of control where 0% means no effect; nearly all actives have a fitted effect of over 60% in size
#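 GFP-positive cell count by laser-scanning cytometry (objects 20–120 um) after 30 h, 37 C compound exposure of murine LDR cells; reporter is CMV-GFP integrated at a silenced locus, inducible by HDAC or DNMT inhibitors.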
# ClpP mod – qHTS Assay for Activators of ClpP; purified B. subtilis ClpP, FRET peptide cleavage, 20 min; Potency, µM (doses to about 57.5 µM), for inactives: at the top dose activity change, negative = active; hit rate 1.9% among 340,000; active = well fitted falling curve with a large enough effect; inconclusive = small, poorly fitted or top-dose-only effect; inactive = no such curve, though single readings can be large or run the other way; also: the source files actives as falling curves though it sought activators and does not explain the sign; nearly all actives have a fitted effect of over 65% in size
#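 Buffer: 100 mM Tris/HCl pH8, 100 mM KCl, 0.05% low protease BSA, 2.5% glycerol, 0.01% Tween-20. ClpP 10 microg/mL final; 20 min RT; delta FRET normalized to ADEP and DMSO controls.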
# VP16 counter – inhibits Gal4-VP16 luciferase reporter, ROR gamma counter-screen; hit rate 3.5% among 310,000; Drosophila S2 Gal4-VP16 UAS-luciferase, luminescence, 20 h; Potency, µM (series often up to 53.6 µM), for the others: top-dose activity, negative = inhibition, usual class: inhibitors; AID 2546;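 also: Gal4-VP16 expression switched on by copper sulfate through the metallothionein promoter; % is scaled to controls: 0 for no effect and ±100 for the full control effect; nearly all actives have a fitted effect of over 50% in size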
# PINK1 expr mod – PINK1 expression modulation | PINK1 immunofluorescence, high-content cytometry, 24 h | Potency, µM (titrated, usually from 76.6 µM), for inactives: at the highest dose activation (PINK1 increase), most hits filed as activators | hit rate 0.2% among 410,000; active = well fitted activation curve with a large enough effect; inconclusive = small, poorly fitted or top-dose-only effect; cell line not stated here; also: % of control where 0% means no effect; nearly all actives have a fitted effect of over 65% in size
#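 Decision-based qHTS: stable cells, 24 h exposure to five compound concentrations, CCCP as control. Fixed cells stained for PINK1 plus nuclear, mitochondrial and cell markers, cytometer read.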
# * = called active by the depositor; ? = inconclusive; . = no result shown; ! = a repeat was not active; [ ] = remark or other dose. Unless noted, calls follow the shape of the dose curve; as a rule, active = well fitted curve in the direction sought with a large enough effect; inconclusive = small, poorly fitted or top-dose-only effect, or another doubt; inactive = no such curve, though single readings can be large; an effect the other way counts as inactive or inconclusive. Potency is read from the fitted curve at half-maximal effect.
SMILES,Sfp PPTase inh,RORg inh,Epigenetic reg,ClpP mod,VP16 counter,PINK1 expr mod
CCOC(=O)C1CCCN(C(=O)c2cnn(-c3ncc4c(n3)-c3ccccc3CC4)c2C)C1 (stereo not drawn),.,.,.,.,.,-0.2%
CC(=O)Nc1ccc(Nc2nc3ccc(C)cc3n3nnnc23)cc1,.,.,-1.0%,8.0%,.,12.1%
O=C(NC1CCC(n2cc(C(=O)NC3CC3)nn2)CC1)C(=O)c1ccccc1 (stereo not drawn),.,.,.,.,.,0.0%
C[C@H](NC(=O)CNC(=O)[C@@H](NC(=O)[C@H](Cc1ccccc1)NC(=O)CNC(=O)CNC(=O)[C@@H](N)Cc1ccccc1)[C@@H](C)O)C(=O)N[C@@H](CCCN=C(N)N)C(=O)N[C@@H](CCCCN)C(=O)N[C@@H](CO)C(=O)N[C@@H](C)C(=O)N[C@@H](CCCN=C(N)N)C(=O)N[C@H](CN)CCCCN,17.2%,.,1.9%,.,.,.
CSc1cccc(NC(=S)N(CCCN2CCC(C)CC2)Cc2cccs2)c1,6.2%,12.6µM*,0.1%,.,7.8%[10 µM],?
CCc1ccc(Nc2n[n+](-c3ccccc3)c(-c3ccc(C(=O)O)cc3)s2)cc1,44.7µM*,12.9%,.,-3.0%,13.2%,-0.1%
Cc1c[nH]c2cccc(OCC(O)CNC(C)(C)C)c12 (stereo not drawn),-13.6%,1.41µM*,-1.1%,-4.9%,-11.0%,2.9%[38.3 µM]
O=C(/C=C/c1ccccc1)NCCSCc1ccccc1,?,?,9.5%,0.8%,12.6µM*,-0.8%
O=C(Nc1c(C(=O)Nc2cccc(F)c2)oc2ccccc12)c1ccc2c(c1)OCO2,16.7%,6.9%,0.3%,25.1µM*,16.2%,?
Fc1ccc(CNc2nc3ccc(Cl)cc3n3nnnc23)cc1,.,.,?,-13.7%,.,4.4%
CS(=O)(=O)N1CCN(c2nc(-c3cccs3)nc3ccccc23)CC1,.,.,.,-7.4%,.,0.9%
Nc1c(C(=O)NCc2ccccc2)sc2nc(N3CCOCC3)c3c(c12)CCCC3,-19.2%,4.9%,5.8%,25.1µM*,-4.1%,6.5%
O=C(CSc1nccn1Cc1ccccc1)Nc1ccc2c(c1)OCCO2,.,.,2.5%,5.6%,.,8.0%
CCN(CC)S(=O)(=O)c1ccc(-c2nnc3sc4cccc(C)c4n23)cc1,?,2.24µM*,-0.7%,4.2%,-1.7%,-0.7%
Cc1nc2ccccn2c1-c1csc(Nc2cccc(C(=O)O)c2)n1,79.4µM*,0.0%,.,.,4.2%,2.2%
COc1ccc(-c2nc3ccccc3nc2-c2ccccc2)cc1,-6.4%,-2.2%,1.6%,.,6.4%,1.4%
COc1cccc2c(=O)c(C(=O)O)c[nH]c12,-10.2%,2.1%,-3.5%,22.4µM*,5.9%,-2.0%[38.3 µM]
O=S(=O)(c1ccccc1)c1nc(-c2ccc(Cl)cc2Cl)oc1N1CCCCCC1,.,.,-0.1%,?,.,-0.5%
Cc1ncoc1C(=O)N1CCOc2ccc(CN3CCC(Oc4cccnc4)CC3)cc2C1,.,.,.,.,.,0.8%
CC(=C1C(=O)c2ccccc2C1=O)N1CCN(C/C=C/c2ccccc2)CC1,56.2µM*,-0.8%,-1.4%,-4.0%,6.5%,-1.6%
CCOc1cccc(C2c3c(oc4ccc(F)cc4c3=O)C(=O)N2CCOC)c1 (stereo not drawn),.,.,-1.0%,0.1%,.,0.8%
CCCCCNC(=O)C(CCc1ccccc1)n1c(=O)c(-c2cc3ccccc3[nH]2)nc2ccccc21 (stereo not drawn),.,.,.,32.6%,.,.
CCOc1ccc(Cc2n[nH]c(=S)n2N)cc1,56.2µM*,13.6%,0.0%,-0.9%,-10.4%,-0.8%
COCCn1c(=S)[nH]c2cc(C(=O)N3CCN(c4cccc(Cl)c4)CC3)ccc2c1=O,8.2%,11.2µM*,.,-4.0%,?,0.0%
O=[N+]([O-])c1ccc(/C=C/c2ccnc3ccccc23)c([N+](=O)[O-])c1,.,.,.,1.3%,.,-0.6%
C=CCc1cccc(/C=N/NC(=O)C(C)Nc2ccc(C)cc2)c1O (stereo not drawn),6.8%,0.562µM*,1.1%,-7.4%,2.82µM*,5.5%
